# Results taken from PubChem BioAssay (EPA / NIEHS).
# Activity calls are given as the source filed them. Rule for the calls: active = hit-call score of the fitted dose curve at least 0.9, where 1 is the maximum; inactive = score below 0.9.
# Assay: ATG_GLI_CIS: Attagene CIS-FACTORIAL HepG2 Assay for human Zinc Finger Protein GLI1 (AID 2282945)
# Conditions: HepG2, Attagene cis-factorial reporter mRNA, GLI element; actives raise or lower the signal
# Experimental: ATG_CIS is a cell-based, multiplexed-readout assay that uses HepG2, a human liver cell line, with measurements taken at 24 hours after chemical dosing in a 24-well plate.ATG_GLI_CIS is one of 52 assay component(s) measured or calculated from the ATG_CIS assay. It is designed to make measurements of mRNA induction, a form of inducible reporter, as detected with fluorescence intensity signals by Reverse transcription polymerase chain reaction (RT-PCR) and Capillary electrophoresis technology.Data from the assay component ATG_GLI_CIS was analyzed into 1 assay endpoint. This assay endpoint, ATG_GLI_CIS, was analyzed with bidirectional fitting relative to DMSO as the negative control and baseline of activity. Using a type of inducible reporter, measures of mRNA for gain or loss-of-signal activity can be used to understand the reporter gene at the transcription factor-level as they relate to the gene GLI1. Furthermore, this assay endpoint can be referred to as a primary readout, because this assay has produced multiple assay endpoints where this one serves a reporter gene function. To generalize the intended target to other relatable targets, this assay endpoint is annotated to the dna binding intended target family, where the subfamily is zinc finger.
# Human liver HepG2 cells are transiently transfected with multiple reporter transcription units (MRTUs) in 6-well plates using FuGene 6 reagent (Roche; 3 ml FuGene/1 mg DNA). The MRTU constructs are regulated by a cis-regulating element (promoter). […] A major difference between the CIS and TRANS system is that in CIS activities of endogenous TFs are measured, whereas the TRANS assay evaluates changes in activities of exogenous, chimeric NR-Gal4 proteins. […] At the end of 24 hour incubation, total RNA was isolated using TriZol reagent (Invitrogen). The isolated RNA is then reverse-transcribed using oligo(dT) primer and Mo-MLV reverse transcriptase (Invitrogen) with DNAse I (Ambion) treatment for 30 min. The one-tenth of the produced cDNA was amplified by PCR using Taq DNA polymerase (Invitrogen) and two reporter sequence-specific primers. The PCR products were fluorescently labeled by primer extension with 6-arboxyfluorescein (6-FAM) 5'-labeled reporter sequence-specific primer (2 min at 95 C, 20 s at 68 C and 10 min at 72 C) and these products were digested with 5U of HpaI (New England Biolabs) for 2h at 37 C. The fragments were purified using Qiaquick PCR columns (Qiagen), analyzed on an ABI 3130xL genetic analyzer (Applied Biosystems) with peak positions identified by using a set of X-rhodamine (ROX)-labeled MapMarker1000 molecular weight standards (BioVentures). The raw capillary electrophoresis data was processed using Attagraph software (Attagene).
row,SMILES,outcome
1,C1COCCN1,inactive
2,CC(C)OC(=O)c1ccccc1C(=O)OC(C)C,inactive
3,CO[Si](OC)(c1ccccc1)c1ccccc1,inactive
4,CC(=O)Nc1ccc(N=Nc2cc(C)ccc2O)cc1,inactive
5,[Co],inactive
6,C(=C(c1ccccc1)c1ccccc1)c1ccccc1,inactive
7,O=C(O)C(F)(F)C(F)(F)C(F)(F)C(F)(F)C(F)(F)C(F)(F)C(F)(F)C(F)(F)Cl,inactive
8,OCC(F)(F)C(F)(F)C(F)(F)C(F)(F)C(F)(F)C(F)F,inactive
9,FC(F)(F)C(F)(F)C(F)(F)C(F)(F)C(F)(F)CCI,inactive
10,O=C(O)C(F)(F)C(F)(F)C(F)(F)C(F)(F)F,inactive
11,O=S(=O)(OCCOC(F)(F)F)C(F)(F)F,inactive
12,O=C(OCCOCCOCCOC(=O)c1ccccc1)c1ccccc1,inactive
13,FC(F)(F)C(F)(F)C(F)(F)CI,inactive
14,FC1CC(F)(F)C(F)(F)C1(F)F (stereo not given),inactive
15,CCCCCC=O,inactive
16,O=C(C=Cc1ccccc1)OCC=Cc1ccccc1,inactive
17,O=C(CC(=O)C(F)(F)C(F)(F)F)C(F)(F)F,inactive
18,FC(F)(F)C(F)(F)C(F)(F)C(F)(F)C(F)(F)C(F)(F)C(F)(F)C(F)(F)F,inactive
19,O=C(O)C(F)(OC(F)(F)C(F)(OC(F)(F)C(F)(F)C(F)(F)F)C(F)(F)F)C(F)(F)F (stereo not given),inactive
20,c1ccc(B(c2ccccc2)c2ccccc2)cc1,inactive

row,SMILES,outcome
1,CN(C)Cc1ccccc1O,inactive
2,CCCCC(CC)COP(=O)(O)OCC(CC)CCCC (stereo not given),inactive
3,CCO[Si](CCC(F)(F)C(F)(F)C(F)(F)C(F)(F)C(F)(F)C(F)(F)F)(OCC)OCC,inactive
4,c1ccc(-c2ccccc2-c2ccccc2)cc1,inactive
5,CNC(=S)NC,inactive
6,C=CC/C=C/C/C=C/C/C=C/C,inactive
7,O=C(O)C(F)(OC(F)(F)C(F)(OC(F)(F)C(F)(OC(F)(F)C(F)(F)C(F)(F)F)C(F)(F)F)C(F)(F)F)C(F)(F)F (stereo not given),inactive
8,OCCCC(F)(F)C(F)(F)C(F)(F)F,inactive
9,CCCCCCCOC(=O)c1ccccc1C(=O)OCCCCCCC,inactive
10,CCCCCCCCCCCCCCCC[N+](C)(C)Cc1ccccc1,inactive
11,Nc1ccc(S(=O)(=O)Nc2nccs2)cc1,inactive
12,O=P(O)(O)OCCC(F)(F)C(F)(F)C(F)(F)C(F)(F)C(F)(F)C(F)(F)F,inactive
13,O=C(O)C(F)(F)C(F)(F)C(F)(F)C(F)(F)C(F)(F)C(F)(F)C(F)(F)C(F)(F)C(F)(F)C(F)F,inactive
14,Oc1ccc(Nc2ccccc2)cc1,inactive
15,CC(C)(C)C(=O)CC(=O)C(F)(F)C(F)(F)C(F)(F)F,inactive
16,Nc1ccc([N+](=O)[O-])cc1O,inactive
17,CCCCCCOC(=O)c1ccccc1,inactive
18,CCCCNc1ccccc1,inactive
19,N=C(N)C(F)(F)C(F)(F)C(F)(F)C(F)(F)C(F)(F)C(F)(F)C(F)(F)F,inactive
20,O=C(O)C(F)(F)C(F)(F)F,inactive
